Reference: PubChem BioAssay (Tox21)
Several values for one entry are separate records, joined by “and”; a condition that tells them apart may be missing. Equal entries are not always repeated. Records with an inconclusive call do not appear. Some structures have more than one record in an assay (separate samples or runs), and their calls can disagree. Activity calls are given as the source filed them. Unless noted, the call rests on the fitted dose curve; in most records, active means well fitted curve in the direction sought with a large enough effect in the repeat runs; inconclusive means weak or mixed curves; inactive means no such curve, though single readings can be large; an effect the other way counts as inactive or inconclusive.

How the values were obtained:
[1] = target: Retinoic acid receptor RXR-alpha (Homo sapiens) (UniProt P19793); assay: qHTS assay to identify small molecule agonists of the RXR signaling pathway (AID 1159527; calls by dose curve; further: nearly all actives have a fitted effect of over 35% in size)
Procedure, shortened: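 Compounds in DMSO were added to RXR-alpha-UAS-bla HEK 293T cells kept in 2% charcoal-stripped serum, and incubated 16 hr at 37 C with 5% CO2. Reporter signal came from a 2 hr B/G FRET substrate step.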

[2] = qHTS assay to identify small molecule agonists of the RXR signaling pathway - cell viability counter screen (AID 1159529);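 further: HEK 293T cells carrying an RXR-alpha UAS beta-lactamase reporter; series mostly up to about 77 µM; nearly all actives have a fitted effect of over 50% in size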
Procedure, shortened: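 Counter screen: CellTiter-Glo luminescence. Cells: RXR-alpha-UAS-bla HEK 293T. Medium: 2% charcoal-stripped FBS. Treatment: 16 h, 37 C. Reagent incubation: 30 min, RT.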

[3] = qHTS assay to identify small molecule antagonists of the retinoid acid receptor (RAR) signaling pathway - cell viability counter screen (AID 1159551); further: nearly all actives have a fitted effect of over 35% in size
Procedure, shortened: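 In this counter screen, the RARE-luciferase line C3RL4 was exposed for 6 h at 37 C and 5% CO2 to compounds with retinol at 1 uM final. Cellular ATP, read by luminescence, served as the viability measure.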

[4] = qHTS assay to identify small molecule antagonists of the retinoic acid receptor (RAR) signaling pathway (AID 1159552; further: nearly all actives have a fitted effect of over 50% in size)
Procedure, shortened: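 Antagonism of retinol-induced RARE reporter activity was measured in C3RL4 cells. Exposure to compounds and 1 uM final retinol lasted 6 hr at 37 C, with luminescence as endpoint.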

[5] = qHTS assay to identify small molecule agonists of the retinoic acid receptor (RAR) signaling pathway (AID 1159553)
Procedure, shortened: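 In this cell-based screen, 1,000 C3RL4 cells per well were cultured overnight, dosed with test chemicals in DMSO for 6 hr, and assessed for RARE luciferase luminescence.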

[6] = qHTS assay to identify small molecule antagonists of the estrogen related receptor (ERR) signaling pathway from Tox21 library - cell viability counter screen (AID 1224834); further: nearly all actives have a fitted effect of over 30% in size; further: potency means the concentration at half of the fitted maximal effect
Procedure, shortened: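 Counter screen run in ERR cells (2,000 cells/well): cells pre-incubated 6 h, then treated with compounds for 17.5 h at 37 C. Fluorescence was read 30 min after CellTiter-Fluor addition.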

[7] = target: Luciferin 4-monooxygenase (Photinus pyralis) (UniProt P08659); assay: qHTS assay to identify small molecule inhibitors of firefly luciferase (AID 1224835); further: series mostly up to about 120 µM; nearly all actives have a fitted effect of over 25% in size
Procedure, shortened: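 Inhibition of purified Photinus luciferase is measured by luminescence. Substrate levels (D-luciferin, ATP) sit at their KM values. Each compound is tested in a concentration series.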

[8] = qHTS assay to identify small molecule agonists of the constitutive androstane receptor (CAR) signaling pathway - cell viability counter screen (AID 1224836); further: nearly all actives have a fitted effect of over 45% in size; further: potency means the concentration at half of the fitted maximal effect
Procedure, shortened: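 Double-stable HepG2 hepatoma cells (hCAR plus CYP2B6-2.2kb) are treated for 23 h at 37 C with test compounds in 15-point concentration series. PK11195 at 0.75 uM final is co-added. Cell viability is quantified by CellTiter-Fluor.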

[9] = qHTS assay to identify small molecule antagonists of the constitutive androstane receptor (CAR) signaling pathway - cell viability counter screen (AID 1224837); further: nearly all actives have a fitted effect of over 45% in size; further: potency means the concentration at half of the fitted maximal effect
Procedure, shortened: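 CITCO at 50 nM final was added alongside compounds (15 concentrations) to double-stable hCAR/CYP2B6-2.2kb HepG2 cells. Following 23 hr at 37 C, cell viability was quantified by CellTiter-Fluor fluorescence intensity.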

[10] = qHTS assay to identify small molecule antagonists of the estrogen related receptor signaling pathway with the pleiotropic PPARgamma coactivator (PGC) from Tox21 10K library - cell viability counter screen (AID 1224840; active means well fitted cell-killing curve with a large enough effect in the repeat runs, not every such curve was filed as active; further: nearly all actives have a fitted effect of over 40% in size; further: potency means the concentration at half of the fitted maximal effect)
Procedure, shortened: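 Readout: fluorescence intensity from CellTiter-Fluor after 30 min at 37 C/5% CO2. Preceded by 17.5 h treatment of PGC/ERR cells with DMSO-dissolved compounds, added 6 h post-seeding.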

[11] = target: Nuclear receptor subfamily 1 group I member 3 (Homo sapiens) (UniProt Q14994); assay: qHTS assay to identify small molecule antagonists of the constitutive androstane receptor (CAR) signaling pathway (AID 1224838); further: nearly all actives have a fitted effect of over 40% in size
Procedure, shortened: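 Inhibition of CITCO-driven (50 nM final) CYP2B6 reporter expression is measured in HepG2 cells stably carrying hCAR. Fifteen compound concentrations are applied for 24 h at 37 C, followed by luciferase luminescence.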

[12] = target: Nuclear receptor subfamily 1 group I member 3 (Homo sapiens) (UniProt Q14994); assay: qHTS assay to identify small molecule agonists of the constitutive androstane receptor (CAR) signaling pathway (AID 1224839); further: series mostly up to about 92 µM; nearly all actives have a fitted effect of over 15% in size
Procedure, shortened: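 Readout: firefly luciferase luminescence via ONE-Glo. System: HepG2 double-stable for hCAR and CYP2B6-2.2kb. Conditions: 15-point compound titration, PK11195 at 0.75 uM final, 24 h incubation.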

[13] = qHTS assay to identify small molecule antagonists of the estrogen related receptor signaling pathway with the pleiotropic PPARgamma coactivator (PGC) from Tox21 10K library (AID 1224841; call rule not given here; further: actives are mostly falling curves and most rising ones were filed inactive; nearly all actives have a fitted effect of over 50% in size; further: potency means the concentration at half of the fitted maximal effect)
Procedure, shortened: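 One-Glo luminescence, measured after half an hour at room temperature, quantified reporter output of PGC/ERR cells. These had been plated at 2,000 per well, incubated 6 h, dosed with compounds in DMSO, then kept 18 h at 37 C.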

[14] = qHTS assay to identify small molecule agonists of the estrogen related receptor signaling pathway with the pleiotropic PPARgamma coactivator (PGC) from Tox21 10K library (AID 1224842); further: nearly all actives have a fitted effect of over 15% in size
Procedure, shortened: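 Luminescence from One-Glo (30 min, room temperature) measured after PGC/ERR cells had 18 h at 37 C with pinned compound (23 nL in DMSO). Cells had been seeded at 2,000 per well and pre-incubated 6 h.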

Measured: Potency

Nuclear receptor subfamily 1 group I member 3 (Homo sapiens), sequence (Q14994 whole entry, looked up): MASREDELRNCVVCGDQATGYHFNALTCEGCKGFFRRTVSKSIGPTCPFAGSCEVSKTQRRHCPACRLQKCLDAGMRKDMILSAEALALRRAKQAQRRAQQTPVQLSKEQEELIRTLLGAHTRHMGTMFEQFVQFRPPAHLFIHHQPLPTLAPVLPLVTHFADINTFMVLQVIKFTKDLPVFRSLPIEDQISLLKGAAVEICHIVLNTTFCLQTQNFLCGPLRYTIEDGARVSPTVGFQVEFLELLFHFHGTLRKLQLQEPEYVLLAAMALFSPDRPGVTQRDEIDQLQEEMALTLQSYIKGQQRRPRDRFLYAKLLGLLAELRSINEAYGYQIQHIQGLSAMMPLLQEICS
Luciferin 4-monooxygenase (Photinus pyralis), sequence (P08659 whole entry, looked up): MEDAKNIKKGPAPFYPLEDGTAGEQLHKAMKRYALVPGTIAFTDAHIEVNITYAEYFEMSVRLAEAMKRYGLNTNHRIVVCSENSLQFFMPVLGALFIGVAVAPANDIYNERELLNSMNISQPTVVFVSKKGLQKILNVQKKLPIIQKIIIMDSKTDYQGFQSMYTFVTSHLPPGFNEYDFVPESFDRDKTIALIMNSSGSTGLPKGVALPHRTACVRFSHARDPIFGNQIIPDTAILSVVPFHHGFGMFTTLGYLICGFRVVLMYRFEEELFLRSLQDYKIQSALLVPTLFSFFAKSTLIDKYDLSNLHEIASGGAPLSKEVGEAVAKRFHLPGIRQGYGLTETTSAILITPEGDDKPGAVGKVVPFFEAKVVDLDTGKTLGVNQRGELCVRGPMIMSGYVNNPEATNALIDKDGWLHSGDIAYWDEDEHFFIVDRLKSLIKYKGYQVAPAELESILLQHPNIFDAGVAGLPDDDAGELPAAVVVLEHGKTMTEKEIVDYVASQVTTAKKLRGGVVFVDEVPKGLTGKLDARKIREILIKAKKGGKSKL
Retinoic acid receptor RXR-alpha (Homo sapiens), sequence (P19793 whole entry, looked up): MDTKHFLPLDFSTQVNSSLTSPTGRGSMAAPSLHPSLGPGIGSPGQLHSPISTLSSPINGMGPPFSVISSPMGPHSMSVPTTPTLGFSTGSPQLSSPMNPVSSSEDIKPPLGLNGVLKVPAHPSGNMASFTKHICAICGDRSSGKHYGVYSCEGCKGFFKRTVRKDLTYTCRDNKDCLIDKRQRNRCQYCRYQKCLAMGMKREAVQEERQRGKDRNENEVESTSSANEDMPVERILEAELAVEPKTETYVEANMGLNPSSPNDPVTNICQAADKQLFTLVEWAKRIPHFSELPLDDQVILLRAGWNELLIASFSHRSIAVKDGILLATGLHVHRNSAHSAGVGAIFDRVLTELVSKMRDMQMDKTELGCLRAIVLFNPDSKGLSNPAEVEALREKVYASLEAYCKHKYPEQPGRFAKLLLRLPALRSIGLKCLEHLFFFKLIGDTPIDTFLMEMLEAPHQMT

CC(O)CC(C)(C)O (configuration not stated)
inactive: [1] | [2] | [3] | [4] | [5] | [6] | [7] | [8] | [9] | [10]

CCCCCCCCCCCCCCCCO
inactive: [1] | [2] | [3] | [4] | [5] | [6] | [8] | [9] | [11] | [12] | [10]

CC1(C)CC(N)CC(C)(CN)C1 (configuration not stated)
inactive: [1] | [2] | [3] | [4] | [5] | [6] | [8] | [9] | [10]

OCc1cccc(Oc2ccccc2)c1
inactive: [1] | [2] | [3] | [4] | [5] | [6] | [8] | [9] | [11] | [10]

O=S(=O)(O)c1ccc(N=Nc2c(O)ccc3cc(S(=O)(=O)O)ccc23)cc1
inactive: [1] | [2] | [3] | [4] | [5] | [11] | [14]
27.4 µM (active) and inactive: [13]
active: [6] 30.8 µM and 54.5 µM | [8] 54.7 µM and 30.6 µM | [9] 54.7 µM and 27.3 µM | [10] 48.6 µM

Clc1ccccn1
inactive: [1] | [2] | [3] | [4] | [5] | [6] | [7] | [8] | [9] | [10]

NCCNCCN
inactive: [1] | [2] | [3] | [4] | [5] | [6] | [7] | [8] | [9] | [11] | [10] | [13] | [14]

O=C(O)Cn1c(=O)n(Cc2ccc(Br)cc2F)c(=O)c2ccc(Cl)cc21
inactive: [1] | [2] | [3] | [4] | [5] | [6] | [8] | [9] | [11] | [12] | [10] | [13] | [14]

CN(C)c1ccc(Cc2ccc(N(C)C)cc2)cc1
inactive: [1] | [2] | [3] | [4] | [5] | [6] | [8] | [9] | [10] | [13] | [14]

Cc1ccc([N+](=O)[O-])cc1S(=O)(=O)O
inactive: [1] | [2] | [3] | [4] | [5] | [6] | [7] | [8] | [9] | [10] | [13] | [14]

CCOC(=O)n1ccn(C)c1=S
inactive: [1] | [2] | [3] | [4] | [5] | [6] | [8] | [9] | [10]

Nc1nc(N)nc(-c2ccccc2)n1
inactive: [1] | [2] | [3] | [4] | [5] | [6] | [7] | [8] | [9] | [11] | [12] | [10]
